MmCpn inh: Inhibitors of TCP-1 ring complex (TRiC) of Methanococcus maripaludis (MmCpn): qHTS. purified Mm-Cpn ATPase, ADP Transcreener TR-FRET. Potency, µM (titrated, usually from 76.9 µM), for the others: top-dose activity, negative = inhibition, actives largely listed as inhibitors. 330,000 compounds, 0.031% hits; further: potency means the concentration at half of the fitted maximal effect; on the % scale 0 is the no-effect control and ±100 the full control effect; nearly all actives have a fitted effect of over 80% in size
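TR-FRET (320 nm excitation; 590 and 665 nm emission) reports ADP made from 10 uM ATP by 25 nM enzyme; compounds were preincubated 10 min, reaction run 30 min, both at 37°C.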
ERG Ets-DNA blk: qHTS for Small Molecule Inhibitors of the ERG Ets/DNA interaction; Transcriptional regulator ERG (Homo sapiens), P11308; fluorescence polarization, His-ERG Ets domain / labelled DNA; Potency, µM (titrated, usually from 76.9 µM), for inactives: at the highest dose FP activity, negative = inhibition, hits mostly inhibitors; 370,000 compounds, 0.028% hits; active means well fitted inhibition curve with a large enough effect in the polarisation, with a control signal flat; inconclusive means small, poorly fitted or top-dose-only effect, or effect the other way, or a change in a side signal; inactive means no such curve, though single readings can be large or run the other way; the % refers to the polarisation;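 further: polarization taken with two DNA probes labelled with fluorescein and Texas red; potency means the concentration at half of the fitted maximal effect; % of control where 0% means no effect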
Target sequence (P11308 whole entry, looked up, the tested form may be a part): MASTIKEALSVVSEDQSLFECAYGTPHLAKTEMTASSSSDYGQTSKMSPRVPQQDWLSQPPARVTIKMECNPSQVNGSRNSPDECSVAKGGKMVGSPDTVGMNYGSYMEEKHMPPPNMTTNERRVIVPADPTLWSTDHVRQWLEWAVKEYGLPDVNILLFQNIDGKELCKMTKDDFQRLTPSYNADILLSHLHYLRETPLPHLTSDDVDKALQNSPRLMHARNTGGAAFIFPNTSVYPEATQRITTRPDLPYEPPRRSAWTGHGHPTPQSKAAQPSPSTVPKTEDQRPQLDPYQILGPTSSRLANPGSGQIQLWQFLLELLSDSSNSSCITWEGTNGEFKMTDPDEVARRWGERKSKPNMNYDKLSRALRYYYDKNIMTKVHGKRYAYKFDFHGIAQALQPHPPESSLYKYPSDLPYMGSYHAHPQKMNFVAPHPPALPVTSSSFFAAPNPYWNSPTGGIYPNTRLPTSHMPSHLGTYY
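His-tagged ERG Ets domain (1 uM in the protein solution; 300mM KCl, 50mM Tris-HCl, 1mM EDTA, 1mM DTT, pH 7.5) received compound, then a probe mix of 5 nM fluorescein-DNA and 100nM Texas-615-DNA. Fluorescence polarization was read for both dyes.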
CCT chaperon mod: High-Throughput Screening for Modulators of Cytosolic Chaperonin Activity; 360,000 compounds, 0.3% hits; AID 651819, 2012; purified chaperonin ATPase assay, HTRF ADP detection, 30 min; activity change, % (concentration not given with the values), hits read low; in the data active means activity change below about -30%; further: on the % scale 0 is the no-effect control and ±100 the full control effect
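We incubate TRiC, 40 or 20 nM final, with library compounds at 76 uM and 10 uM ATP for 30 min at 37 °C. ADP formed is detected with Transcreener HTRF reagents after 30 min at room temperature.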
Apoferritin bind: qHTS Assay for Identification of Novel General Anesthetics. Potency, µM (top dose mostly 77.5 µM), for the others: top-dose activity change, negative = displacement, hits mostly inhibitors. Ferritin light chain (Equus caballus), P02791. AID 485281, 2010. apoferritin/1-aminoanthracene competitive binding, fluorescence. 350,000 compounds, 0.074% hits; further: potency means the concentration at half of the fitted maximal effect; on the % scale 0 is the no-effect control and ±100 the full control effect; nearly all actives have a fitted effect of over 20% in size
Target sequence (P02791 2-175 limits assumed): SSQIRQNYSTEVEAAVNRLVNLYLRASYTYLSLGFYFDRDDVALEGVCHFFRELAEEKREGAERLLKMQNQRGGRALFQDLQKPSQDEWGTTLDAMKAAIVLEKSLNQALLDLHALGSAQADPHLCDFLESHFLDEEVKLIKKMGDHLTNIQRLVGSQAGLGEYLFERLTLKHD
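In PBS, apoferritin at 10 uM is loaded with 1-AMA from a 50% saturated solution. After 10 min of compound exposure at ambient temperature, reduced 535 nm fluorescence indicates probe displacement.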
Starred values were filed as active, the others as inactive; ? = inconclusive; . = no result shown. Sampled rows, rich in hits. Any-hit rate of the full collection: about 0.39%. Unless noted, the call rests on the fitted dose curve; in most records, active means well fitted curve in the direction sought with a large enough effect; inconclusive means small, poorly fitted or top-dose-only effect, or another doubt; inactive means no such curve, though single readings can be large; an effect the other way counts as inactive or inconclusive.

SMILES	MmCpn inh	ERG Ets-DNA blk	CCT chaperon mod	Apoferritin bind
Cc1ccc(N2CC(C(=O)NCC3CCCO3)CC2=O)cc1Cl (configuration not stated)	1%	0%	-143*	-8%
OC[C@@H](O)C(O)[C@H](O)[C@@H](O)CO (some centres not stated)	.	.	.	1%
COC(=O)COc1ccc(S(=O)(=O)NCCC2=CCCCC2)cc1C	-1%	-14%	-6	5.6µM*
Cc1cc([N+](=O)[O-])cnc1NC(C)c1ccccc1 (configuration not stated)	-1%	-8%	-1	8.9µM*
NC(=O)C1CCN(C(=O)CN2C(=O)c3ccccc3S2(=O)=O)CC1	-1%	1%	-41*	-5%
Cc1cccc(C2=NN(c3ccccc3)[C@@H](C(=O)N3CCOC3=O)[C@@H]2c2ccc(Cl)cc2)c1	-23%	-7%	-1	325%
Cn1cnc(S(=O)(=O)N2CCN(c3ccccc3)CC2)c1	0%	6%	-78*	3%
C=CCn1c(SCC(=O)Nc2cc(C)on2)nc2sc3c(c2c1=O)CCCC3	-7%	1%	-65*	7%
Cn1ccc2cc(-c3ccc4ncnc(NCc5cccnc5)c4c3)ccc21	-3%	.	.	.
O=C(Nc1ccc(N2CCCCC2)cc1)c1ccccc1	-1%	.	-66*	-17%
Cc1ccc(S(=O)(=O)C/N=C(/NC(=S)N(c2ccccc2)c2ccccc2)c2ccccc2)cc1	-4%	.	1	14µM*
COc1ccccc1-c1sc2ccccc2c1-c1ccc2c(c1)OCCO2	20µM*	5%	-6	.
C[C@H](NC(=O)CNC(=O)[C@@H](NC(=O)[C@H](Cc1ccccc1)NC(=O)CNC(=O)CNC[C@@H](N)Cc1ccccc1)[C@@H](C)O)C(=O)N[C@@H](CCCN=C(N)N)C(=O)N[C@@H](CCCCN)C(=O)N[C@@H](CO)C(=O)N[C@@H](C)C(=O)N[C@@H](CCCN=C(N)N)C(=O)N[C@@H](CCCCN)C(N)=O	.	.	.	-14%
NC(N)=NCCC[C@@H](N)C(=O)NCC(=O)N[C@@H](CC(=O)O)C(=O)N[C@@H](Cc1c[nH]c2ccccc12)C(=O)O	.	.	.	-1%
O=[N+]([O-])c1ccc(CNc2ccc(Cl)cc2)s1	2%	5%	2	14µM*
O=C(NCCCN1CCOCC1)c1ccc(S(=O)(=O)Nc2cccc(C(F)(F)F)c2)cc1	0%	3%	-37*	.
Cc1ccc(S(=O)(=O)O/N=C2\CCCc3ccccc32)cc1	1%	1%	2	-16%
COc1cc2c(c(OC)c1OC)-c1c(cc(OC)c(OC)c1OC)CC(C)C(C)C2 (configuration not stated)	.	.	.	-21%
COc1ccc(C)cc1S(=O)(=O)N(CC(=O)O)c1ccc(F)cc1	.	-8%	-33*	-6%
CC(=O)N[C@@H](CC(C)C)C(=O)N[C@@H](CCCNC(=N)N)C(=O)N[C@@H](Cc1cnc[nH]1)C(=O)N[C@@H](Cc1ccc(O)cc1)C(=O)N[C@@H](CC(C)C)C(=O)N[C@@H](CC(N)=O)C(=O)N[C@@H](CC(C)C)C(=O)N[C@@H](CC(C)C)C(=O)N[C@H](C(=O)N[C@@H](CCCNC(=N)N)C(=O)N[C@@H](CCC(N)=O)C(=O)N[C@@H](CCCNC(=N)N)C(=O)N[C@@H](Cc1ccc(O)cc1)C(N)=O)[C@@H](C)O	.	.	.	-16%
O=C(Cn1[nH]c(=O)c2ccccc2c1=O)OCC(=O)c1ccc(Br)cc1	0%	-3%	-1	.
CCOc1ccc(/C=C2\SC(=S)N(CCCC(=O)NCCCN3CCOCC3)C2=O)cc1	0%	23%	-38*	-3%
C[C@@H](C(=O)Nc1ccc2ccccc2c1)[C@H]1C[C@]1(C)[C@H](NS(=O)(=O)c1ccc2ccccc2c1)c1ccccc1	.	.	.	-12%
CC(=O)Nc1cc(-c2ccccc2F)cn2c(-c3ccccc3)cnc12	.	.	-36*	.
Cc1csc2nc(O)c(C(=O)NC3CCCCC3)c(=O)n12	-1%	2%	-1	.
SMILES	MmCpn inh	ERG Ets-DNA blk	CCT chaperon mod	Apoferritin bind
Cc1ccc(NC(=O)c2sc3ncnc(N4CCN(c5ccccn5)CC4)c3c2C)c(C)c1	?	-3%	0	-19%
O=C(OCc1ccccc1F)c1ccc(-c2nnn(Cc3ccccc3)n2)cc1	.	-21%	.	53%
CC[C@H](C)[C@H](NC(=O)[C@H](CCC(=O)O)NC(=O)[C@H](CO)NC(=O)[C@@H](NC(=O)[C@@H](N)CO)C(C)C)C(=O)N[C@@H](CCC(N)=O)C(=O)N[C@@H](CC(C)C)C(=O)N[C@@H](CCSC)C(=O)N[C@@H](Cc1cnc[nH]1)C(=O)N[C@@H](CC(N)=O)C(=O)N[C@@H](CC(C)C)C(=O)NCC(=O)N[C@@H](CCCCN)C(=O)N[C@@H](Cc1cnc[nH]1)C(=O)N[C@@H](CC(C)C)C(=O)N[C@@H](CC(N)=O)C(=O)N[C@@H](CO)C(=O)N[C@@H](CCSC)C(=O)N[C@@H](CCC(=O)O)C(=O)N[C@@H](CCCNC(=N)N)C(=O)N[C@H](C(=O)N[C@@H](CCC(=O)O)C(=O)N[C@@H](Cc1c[nH]c2ccccc12)C(=O)N[C@@H](CC(C)C)C(=O)N[C@@H](CCCNC(=N)N)C(=O)N[C@@H](CCCCN)C(=O)N[C@@H](CCCCN)C(=O)N[C@@H](CC(C)C)C(=O)N[C@@H](CCC(N)=O)C(=O)N[C@@H](CC(=O)O)C(=O)N[C@H](C(=O)N[C@@H](Cc1cnc[nH]1)C(=O)N[C@@H](CC(N)=O)C(=O)N[C@@H](Cc1ccccc1)C(=O)N[C@H](C(=O)N[C@@H](C)C(=O)N[C@@H](CC(C)C)C(=O)NCC(=O)O)C(C)C)C(C)C)C(C)C	.	.	.	-6%
CC(C)c1ccc(CNc2nc(-c3ccco3)nn2S(=O)(=O)c2ccc3ccccc3c2)cc1	.	0%	.	-17%
Nc1n[nH]c(N)c1N=Nc1ccc(Cl)cc1	0%	-2%	3	?
COc1ccc(-c2c(-c3ccc(O)cc3O)n[nH]c2C(F)(F)F)cc1	40µM*	-1%	-6	-18%
O=C(CNC(=O)c1cccs1)OCC(=O)c1ccccc1	1%	2%	-6	-18%
CC(C)(C)OC(=O)NCCCC[C@H](NC(=O)c1nc[nH]c1C(=O)N[C@@H](CCCCNC(=O)OC(C)(C)C)C(=O)OC(C)(C)C)C(=O)OC(C)(C)C	-1%	-8%	1	-9%
C[C@@H]1CN([C@@H](C)CO)C(=O)CCCn2cc(nn2)CO[C@H]1CN(C)S(=O)(=O)c1ccccc1C#N	.	.	-53*	.
Cc1ccc(C(C)C)c(OCC(=O)Nc2cccc(S(=O)(=O)NC3=NCCCCC3)c2)c1	0%	4%	-36*	6%
Cc1ccc(C)c(Nc2ncnc(N)c2[N+](=O)[O-])c1	1%	-2%	-41*	-2%
O=C(NCc1nc2ccccc2[nH]1)C1=C[C@H](c2ccc(Br)cc2)C[C@H](OCc2ccc(CO)cc2)O1	.	11%	-49*	4%

From PubChem
